Reference: the supplement of paper PMC11732987, “Enantioselective OTUD7B fragment discovery through chemoproteomics screening and high-throughput optimisation” (Communications Chemistry, 2025)

How the values were obtained:
Experiment in all cases: log2 ratio of Biotin-Ahx-Ub-VS probe labelling (fragment/DMSO); higher = less target engagement (more negative = stronger competition), active = hit call of the paper (q ≤ 0.05, log2 ratio ≤ -1)
Conditions in all cases: compound concentration: 200 uM; treatment time: 3 h
OTUD6B = target: T1, OTUD6B (UniProt Q8N6M0)
T1 sequence (whole entry): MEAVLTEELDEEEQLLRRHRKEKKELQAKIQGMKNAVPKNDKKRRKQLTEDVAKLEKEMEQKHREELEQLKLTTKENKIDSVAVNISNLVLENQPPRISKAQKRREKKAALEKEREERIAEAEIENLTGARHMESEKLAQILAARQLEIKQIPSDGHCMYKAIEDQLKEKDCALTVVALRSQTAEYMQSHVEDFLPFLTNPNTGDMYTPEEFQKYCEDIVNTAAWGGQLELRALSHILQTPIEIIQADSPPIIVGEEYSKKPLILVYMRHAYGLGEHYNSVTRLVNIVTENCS
Procedure, shortened: (§1)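 Fragment (200 µM) or vehicle was incubated for 3 h with triplicate HEK293T lysate samples of 495 µg, which were then treated with Biotin-Ahx-Ub-VS at 0.5 µM final for 1 h. Labelled DUBs were enriched on NeutrAvidin, digested with LysC and trypsin, and analysed by diaPASEF LC-MS/MS. Values are average log2 fragment/vehicle ratios from an unpaired t-test on global-median-normalised Spectronaut label-free quantities, using proteins with ≥2 unique peptides.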

OTUD7B = target: T2, OTUD7B (UniProt Q6GQQ9)
T2 sequence (whole entry): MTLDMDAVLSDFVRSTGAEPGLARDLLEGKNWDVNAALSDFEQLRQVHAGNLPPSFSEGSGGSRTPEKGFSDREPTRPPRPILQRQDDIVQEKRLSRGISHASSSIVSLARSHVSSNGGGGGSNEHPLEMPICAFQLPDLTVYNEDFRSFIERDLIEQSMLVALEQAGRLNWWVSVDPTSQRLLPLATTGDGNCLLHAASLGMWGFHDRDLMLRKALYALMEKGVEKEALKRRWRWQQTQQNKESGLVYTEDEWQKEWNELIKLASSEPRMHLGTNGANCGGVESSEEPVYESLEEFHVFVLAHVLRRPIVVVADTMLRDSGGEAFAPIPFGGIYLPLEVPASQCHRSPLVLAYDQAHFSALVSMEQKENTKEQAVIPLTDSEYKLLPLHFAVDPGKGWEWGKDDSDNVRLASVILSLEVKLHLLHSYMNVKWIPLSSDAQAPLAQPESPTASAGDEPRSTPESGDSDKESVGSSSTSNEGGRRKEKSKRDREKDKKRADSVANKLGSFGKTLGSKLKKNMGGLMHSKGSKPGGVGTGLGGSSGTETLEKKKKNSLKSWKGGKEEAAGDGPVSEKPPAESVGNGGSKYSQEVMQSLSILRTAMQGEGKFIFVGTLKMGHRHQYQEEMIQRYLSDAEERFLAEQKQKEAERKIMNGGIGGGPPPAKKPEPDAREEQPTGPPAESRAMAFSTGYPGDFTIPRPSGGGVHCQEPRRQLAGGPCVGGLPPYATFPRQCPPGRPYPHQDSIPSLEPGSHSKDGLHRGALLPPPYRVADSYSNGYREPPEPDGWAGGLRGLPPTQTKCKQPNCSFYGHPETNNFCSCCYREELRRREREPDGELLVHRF
Procedure, shortened: as §1

PRPF8 = PRPF8 (UniProt Q6P2Q9)
Procedure, shortened: as §1

PSMD7 = target: T3, PSMD7 (UniProt P51665)
T3 sequence (whole entry): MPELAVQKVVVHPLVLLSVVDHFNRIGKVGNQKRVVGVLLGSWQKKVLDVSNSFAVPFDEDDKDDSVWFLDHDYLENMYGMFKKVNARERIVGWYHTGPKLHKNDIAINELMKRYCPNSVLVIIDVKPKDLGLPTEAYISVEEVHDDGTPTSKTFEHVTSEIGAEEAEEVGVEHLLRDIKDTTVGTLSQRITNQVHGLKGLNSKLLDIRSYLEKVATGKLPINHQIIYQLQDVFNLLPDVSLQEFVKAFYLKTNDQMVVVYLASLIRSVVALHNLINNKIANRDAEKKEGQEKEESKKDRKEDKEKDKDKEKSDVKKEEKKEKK
Procedure, shortened: as §1

UCHL1 = UCHL1 (UniProt P09936)
Procedure, shortened: as §1

UCHL3 = target: T4, UCHL3 (UniProt P15374)
T4 sequence (whole entry): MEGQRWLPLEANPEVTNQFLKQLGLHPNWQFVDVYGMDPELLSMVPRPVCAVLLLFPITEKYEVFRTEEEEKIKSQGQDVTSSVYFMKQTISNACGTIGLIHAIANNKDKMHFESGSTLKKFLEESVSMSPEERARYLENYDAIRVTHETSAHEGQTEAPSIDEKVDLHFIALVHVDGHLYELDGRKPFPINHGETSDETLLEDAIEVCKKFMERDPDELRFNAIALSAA
Procedure, shortened: as §1

UCHL5 = target: T5, UCHL5 (UniProt Q9Y5K5)
T5 sequence (whole entry): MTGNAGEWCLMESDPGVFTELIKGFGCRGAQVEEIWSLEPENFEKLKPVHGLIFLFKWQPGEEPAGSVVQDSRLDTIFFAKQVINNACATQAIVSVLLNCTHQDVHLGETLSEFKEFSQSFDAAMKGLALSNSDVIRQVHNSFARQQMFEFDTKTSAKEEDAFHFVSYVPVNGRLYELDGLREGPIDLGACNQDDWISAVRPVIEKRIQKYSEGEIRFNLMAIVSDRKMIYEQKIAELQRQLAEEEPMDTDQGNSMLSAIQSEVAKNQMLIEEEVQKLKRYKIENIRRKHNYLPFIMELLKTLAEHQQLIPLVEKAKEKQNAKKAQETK
Procedure, shortened: as §1

USP10 = USP10 (UniProt Q14694)
Procedure, shortened: as §1

USP15 = target: T6, USP15 (UniProt Q9Y4E8)
T6 sequence (whole entry): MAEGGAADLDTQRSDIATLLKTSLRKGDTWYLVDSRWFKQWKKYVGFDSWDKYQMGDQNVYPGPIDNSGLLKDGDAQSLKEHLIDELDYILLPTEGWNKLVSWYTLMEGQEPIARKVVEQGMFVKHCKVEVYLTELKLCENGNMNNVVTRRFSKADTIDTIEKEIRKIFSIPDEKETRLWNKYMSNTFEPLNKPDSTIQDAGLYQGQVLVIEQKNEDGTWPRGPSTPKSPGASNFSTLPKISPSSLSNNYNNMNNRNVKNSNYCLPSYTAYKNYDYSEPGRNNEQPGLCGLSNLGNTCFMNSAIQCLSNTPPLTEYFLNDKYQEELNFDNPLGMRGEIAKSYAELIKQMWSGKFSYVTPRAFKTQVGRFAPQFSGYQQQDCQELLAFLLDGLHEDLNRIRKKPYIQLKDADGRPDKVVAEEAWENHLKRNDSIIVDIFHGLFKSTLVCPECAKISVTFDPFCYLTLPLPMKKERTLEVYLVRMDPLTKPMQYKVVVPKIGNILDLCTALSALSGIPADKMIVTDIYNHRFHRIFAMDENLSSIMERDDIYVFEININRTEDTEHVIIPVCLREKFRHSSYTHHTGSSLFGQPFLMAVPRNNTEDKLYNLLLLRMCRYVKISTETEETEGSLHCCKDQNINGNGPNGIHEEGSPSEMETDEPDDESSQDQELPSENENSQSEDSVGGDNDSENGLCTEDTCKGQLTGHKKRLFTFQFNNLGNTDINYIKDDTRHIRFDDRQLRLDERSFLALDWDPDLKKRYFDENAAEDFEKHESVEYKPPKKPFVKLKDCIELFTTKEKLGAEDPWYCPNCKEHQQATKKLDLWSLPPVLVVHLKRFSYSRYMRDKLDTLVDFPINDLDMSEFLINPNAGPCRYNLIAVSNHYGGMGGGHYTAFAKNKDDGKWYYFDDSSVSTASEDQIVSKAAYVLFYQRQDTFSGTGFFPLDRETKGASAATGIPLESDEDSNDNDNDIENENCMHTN
Procedure, shortened: as §1

USP16 = USP16 (UniProt Q9Y5T5)
Procedure, shortened: as §1

Measured: log2 ratio of Biotin-Ahx-Ub-VS probe labelling

Chain of USP16 (Q9Y5T5 whole entry, looked up): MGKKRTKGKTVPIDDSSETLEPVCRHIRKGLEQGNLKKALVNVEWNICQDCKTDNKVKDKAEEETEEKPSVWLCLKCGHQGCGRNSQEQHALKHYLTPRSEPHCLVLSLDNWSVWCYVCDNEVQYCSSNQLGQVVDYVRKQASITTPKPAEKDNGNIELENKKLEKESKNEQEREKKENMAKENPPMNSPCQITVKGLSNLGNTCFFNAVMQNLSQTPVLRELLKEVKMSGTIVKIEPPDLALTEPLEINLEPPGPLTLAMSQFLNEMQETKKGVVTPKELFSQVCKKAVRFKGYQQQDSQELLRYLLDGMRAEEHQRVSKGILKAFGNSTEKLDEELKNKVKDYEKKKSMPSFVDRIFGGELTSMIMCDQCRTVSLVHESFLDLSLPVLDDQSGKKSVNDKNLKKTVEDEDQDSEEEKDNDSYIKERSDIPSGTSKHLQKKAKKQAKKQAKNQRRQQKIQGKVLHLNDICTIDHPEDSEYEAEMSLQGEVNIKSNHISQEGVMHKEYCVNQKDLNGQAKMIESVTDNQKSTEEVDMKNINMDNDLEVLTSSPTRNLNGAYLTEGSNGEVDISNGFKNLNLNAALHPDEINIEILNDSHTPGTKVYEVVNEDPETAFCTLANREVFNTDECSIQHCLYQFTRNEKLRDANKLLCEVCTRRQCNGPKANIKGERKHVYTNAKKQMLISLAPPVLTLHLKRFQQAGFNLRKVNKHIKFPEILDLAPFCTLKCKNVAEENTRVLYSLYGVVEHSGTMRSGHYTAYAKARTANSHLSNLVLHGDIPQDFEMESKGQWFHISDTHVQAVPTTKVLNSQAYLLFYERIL
Chain of UCHL1 (P09936 whole entry, looked up): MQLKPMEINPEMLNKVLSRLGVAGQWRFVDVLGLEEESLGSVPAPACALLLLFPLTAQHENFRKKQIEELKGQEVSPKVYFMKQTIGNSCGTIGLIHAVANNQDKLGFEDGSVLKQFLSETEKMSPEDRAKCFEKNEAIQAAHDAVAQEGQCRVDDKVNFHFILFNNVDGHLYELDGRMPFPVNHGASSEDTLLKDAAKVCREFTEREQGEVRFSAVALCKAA
Chain of USP10 (Q14694 whole entry): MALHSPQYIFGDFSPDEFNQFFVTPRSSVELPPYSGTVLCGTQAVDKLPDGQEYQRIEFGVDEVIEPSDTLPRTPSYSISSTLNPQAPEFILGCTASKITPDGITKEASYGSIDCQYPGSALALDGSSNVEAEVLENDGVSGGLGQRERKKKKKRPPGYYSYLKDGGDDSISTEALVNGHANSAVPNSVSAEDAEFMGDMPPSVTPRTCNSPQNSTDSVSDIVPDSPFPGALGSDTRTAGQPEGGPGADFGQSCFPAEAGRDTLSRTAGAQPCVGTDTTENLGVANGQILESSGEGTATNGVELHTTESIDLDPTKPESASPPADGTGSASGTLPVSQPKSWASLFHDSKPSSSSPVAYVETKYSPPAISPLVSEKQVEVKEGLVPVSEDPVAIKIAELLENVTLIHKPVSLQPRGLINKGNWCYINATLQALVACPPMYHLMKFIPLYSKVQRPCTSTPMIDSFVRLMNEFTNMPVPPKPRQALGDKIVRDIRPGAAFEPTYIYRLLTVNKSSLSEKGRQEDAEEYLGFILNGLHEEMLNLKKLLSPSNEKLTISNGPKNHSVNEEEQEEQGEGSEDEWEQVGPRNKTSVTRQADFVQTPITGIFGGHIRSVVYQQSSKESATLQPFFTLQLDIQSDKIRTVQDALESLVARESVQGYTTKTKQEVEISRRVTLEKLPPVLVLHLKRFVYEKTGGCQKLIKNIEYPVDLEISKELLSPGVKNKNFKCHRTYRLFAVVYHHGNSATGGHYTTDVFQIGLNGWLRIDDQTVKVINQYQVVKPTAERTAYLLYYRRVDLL

O=C(CN1CCN(C(=O)CCl)CC1)Nc1cccc(F)c1
inactive: OTUD6B -0.321 | OTUD7B -0.452 | PRPF8 -0.19 | PSMD7 -0.137 | UCHL3 -0.122 | UCHL5 -0.336 | USP10 0.0386 | USP15 -0.225 | USP16 -0.245
active: UCHL1 -1.08
